# Compounds with a hit are over-represented: about 6.8% of the library has one in this group of screens.
# KB-3-1 tox: qHTS assay for MDR1-selective chemotherapeutics: Primary screen using the parental adenocarcinoma cell KB-3-1; KB-3-1 viability, CellTiter-Glo ATP luminescence, 72 h; Potency, µM (highest dose often 46.1 µM), hits mostly cytotoxic; 400,000 tested, 1.4% active; note: % is set by controls: 0 for no effect and ±100 for the full control effect; nearly all actives have a fitted effect of over 60% in size
#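 Viability of parental KB-3-1 cells, measured by CellTiter-Glo luminescence, followed a 72 h incubation at 37 °C with pinned compounds in phenol-red-free DMEM containing 10% FBS.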
# SW480 rerep: A quantitative high throughput screen for small molecules that induce DNA re-replication in SW480 colon adenocarcinoma cells; AID 624297, 2012; 340,000 tested, 1.8% active; SW480 DNA re-replication, Hoechst DNA content imaging, 48 h; Potency, µM (doses to about 46.1 µM), without a hit: top-dose re-replication activation, usual class: activators; note: % of control where 0% means no effect; nearly all actives have a fitted effect of over 55% in size
#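 First, 250 cells per well were seeded. Next, compound or vehicle (23 nL) was pinned in, plates sat 48 hr at 37 C. Finally Hoechst was added for 40 min before fluorescence scanning.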
# MCF10A rerep: A quantitative high throughput screen for small molecules that induce DNA re-replication in MCF 10a normal breast cells; AID 624296, 2012; Potency, µM (titrated, usually from 46.1 µM), inactives show at the highest dose activity, positive = re-replication, most hits filed as activators; MCF 10A DNA re-replication, Hoechst nuclear intensity, 48 h; 350,000 tested, 2.9% active; note: % of control where 0% means no effect; nearly all actives have a fitted effect of over 50% in size
# KB-V1 cytotox: qHTS assay for MDR1-selective chemotherapeutics: Primary screen using the drug-selected MDR subline cells KB-V1; AID 1347076, 2019; KB-V1 MDR cells viability, CellTiter-Glo, 72 h; Potency, µM (titrated, usually from 46.1 µM), hits mostly cytotoxic; 400,000 tested, 3.4% active; note: % is set by controls: 0 for no effect and ±100 for the full control effect; nearly all actives have a fitted effect of over 60% in size
#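 Potencies derive from concentration-effect curves fitted to normalized luminescence (CellTiter-Glo) of KB-V1 cells treated for 72 h at 37 degrees C in phenol-red-free DMEM containing 10% FBS.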
# PINK1 modulator: A Quantitative High throughput Screen to Identify Chemical Modulators of PINK1 Expression; PINK1 immunofluorescence, high-content cytometry, 24 h; AID 624263, 2012; 410,000 tested, 0.2% active; Potency, µM (series often up to 76.6 µM), inactives show at the top dose activation (PINK1 increase), hits mostly activators; active = well fitted activation curve with a large enough effect; inconclusive = small, poorly fitted or top-dose-only effect; cell line not stated here; note: % of control where 0% means no effect; nearly all actives have a fitted effect of over 65% in size
#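 Readout is PINK1 immunofluorescence, quantified alongside mitochondrial, cell and nuclear markers by laser-scanning microplate cytometry. Cells from a stable line were exposed to compound titrations (5 concentrations) for 24 hours, with CCCP controls.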
# TSG101-PTAP inh: qHTS Assay for Iinhibitors of HIV-1 Budding by Blocking the Interaction of PTAP/TSG101 | Tumor susceptibility gene 101 protein (Homo sapiens), Q99816 | 340,000 tested, under 10 active | Potency, µM (series often up to 115 µM), for inactives: top-dose activity change, negative = inhibition, hits mostly inhibitors | AID 493005, 2010 | Fluorescence polarization, FITC-PTAP peptide / Tsg101 binding; active = well fitted inhibition curve with a large enough effect in the main read-out, with a control signal flat, not every such curve was filed as active; inconclusive = small, poorly fitted or top-dose-only effect, or effect the other way, or a change in a side signal; inactive = no such curve, though single readings can be large or run the other way; note: % of control where 0% means no effect
# Target sequence (Q99816 whole entry, looked up): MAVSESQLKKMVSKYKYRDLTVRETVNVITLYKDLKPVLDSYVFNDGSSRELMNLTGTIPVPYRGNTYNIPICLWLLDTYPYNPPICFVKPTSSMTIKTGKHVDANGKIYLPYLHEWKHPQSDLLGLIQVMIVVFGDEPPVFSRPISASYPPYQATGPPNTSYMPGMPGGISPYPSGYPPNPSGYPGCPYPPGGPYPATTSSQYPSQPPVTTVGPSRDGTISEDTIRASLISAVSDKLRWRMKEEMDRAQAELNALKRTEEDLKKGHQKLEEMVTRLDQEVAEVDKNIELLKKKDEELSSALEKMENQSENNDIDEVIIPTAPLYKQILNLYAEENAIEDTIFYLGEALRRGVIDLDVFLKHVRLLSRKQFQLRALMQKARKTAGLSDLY
#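 FP read-out: FITC-PTAP peptide, 50 nM final, binding Tsg101 binding domain, 10 uM final; 20 min, r.t.; 10 mM HEPES pH 7.5, 0.15 M NaCl, 0.01% Tween 20, 3 mM EDTA, 0.1 mM TCEP.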
# * = called active by the depositor; i = inactive; ? = inconclusive; . = not tested or not shown; ! = a repeat was not active; [ ] = another dose, or the depositor's remark. Unless noted, calls come from the whole dose curve; as a rule, active = well fitted curve in the direction sought with a large enough effect; inconclusive = small, poorly fitted or top-dose-only effect, or another doubt; inactive = no such curve, though single readings can be large; an effect the other way counts as inactive or inconclusive. Potency is the fitted concentration of half-maximal effect.
SMILES,KB-3-1 tox,SW480 rerep,MCF10A rerep,KB-V1 cytotox,PINK1 modulator,TSG101-PTAP inh
CC1=NN(c2ccc(Br)cc2)C(=O)/C1=C/c1cccs1,i,?,18µM*,i,-1%,-8%
O=C1c2cccc(OCC(=O)N3CCCc4ccccc43)c2CCN1Cc1ccc(Br)cc1,18µM*,?,?,18µM*,-2%,0%
COc1ccc(CCC(=O)Nc2cc(Cl)ccc2OC)cc1,i,?,?,21µM*,1%[38.3 µM],-1%
COc1ccccc1-c1noc(-c2ccc(NCc3cccnc3)c([N+](=O)[O-])c2)n1,i,.,.,i,6%,.
Cc1c(C)n(Cc2ccccc2)c2ccc(C(=O)NCCN3CCOCC3)cc12,i,17%,11%,i,0%,-4%
CCOc1ccccc1/C=N/Nc1nc2c(N)ncnc2n1[C@H]1O[C@@H](CO)[C@H](O)[C@@H]1O,i,8.2µM*,6%,i,1%,0%
CCC1CCCCN1C(=O)c1ccc2c(c1)N(Cc1cccc(Cl)c1)C(=O)c1ccccc1S2(=O)=O (stereo not drawn),.,.,.,.,3%,.
CC(C)(C)c1cc(NC(=O)c2ccc(OC3CCCC3)cc2)no1,?,-1%,15%,16µM*,7%,-4%
O=C(O)c1ccc(CN2C(=O)CSC2=S)cc1,?,14%,5.2µM*,i,0%,-5%
COc1ccccc1CNc1nc2c(S(=O)(=O)c3ccc(C)c(C)c3)nnn2c2ccc(Cl)cc12,i,.,.,i,-1%,.
Cc1ccccc1C(=O)NNc1ccc(-c2csnn2)cc1,i,3%,18µM*,i,0%,-1%
CC(=O)c1cccc(NC(=O)C2CCCN(c3nnc(-n4cccc4)s3)C2)c1 (stereo not drawn),i,.,.,i,-6%,.
O=C1CCCC2=C1C(c1ccc(Cl)cc1)N=C(Nc1nc3ccccc3o1)N2 (stereo not drawn),i,.,.,i,0%,.
Cc1nc(NC(=O)/C=C/c2ccccc2)sc1C(=O)NCCO,i,-3%,0%,i,0%,-3%
Cc1ccc(Cn2nnc(C(=O)Nc3cccc(C)c3C)c2N)cc1,i,-4%,2%,15µM*,15%,2%
Cc1cccc(COCC(Cc2ccccc2)N2CCN(C(=O)c3ccc(C(F)(F)F)cc3)CCC2=O)c1 (stereo not drawn),21µM*,7%,?,12µM*,1%,-5%
Cc1cccc(NC(=S)/N=C(\N)Nc2nc(C)c3ccc(C)cc3n2)c1,i,7.3µM*,?,i,7%,-1%
CCCCNC(=S)NNC(=O)c1csc(C(C)C)c1,i,-3%,0%,23µM*,-3%[38.3 µM],-5%
C(=N\Nc1ncnc2sc3c(c12)CCC3)/c1ccncc1,?,?,22%,18µM*,1%,-1%
COc1ccc(C(CNC(=O)COc2cc(C)cc(C)c2)N2CCOCC2)cc1 (stereo not drawn),.,.,.,.,0%,.
CCN(CC)CCNC(=O)C(Cl)=C1C(Cl)=C(Cl)C(Cl)=C1Cl,?,12µM*,10µM*,?,5%,2%
Cc1ccc(-c2nn(-c3ccccc3)cc2/C=C/C(=O)O)o1,i,6%,5%,?,-1%,-17%
Cc1cccc(NC(=O)C2CCCN(S(=O)(=O)c3c(C)noc3/C=C/N(C)C)C2)c1C (stereo not drawn),i,.,.,i,5%,.
COc1ccc(-n2c(C)c3c(OC)cccc(=O)c3c2C)cc1,i,-5%,-4%,18µM*,-1%,-2%
COc1ccc(-c2ccc(=O)n(CC(=O)NC3CCc4ccccc43)n2)cc1OC (stereo not drawn),i,-24%,-10%,?,0%,-1%
SMILES,KB-3-1 tox,SW480 rerep,MCF10A rerep,KB-V1 cytotox,PINK1 modulator,TSG101-PTAP inh
CCOC(=O)C1CCCN(c2ncnc3c2cnn3-c2ccc(Cl)cc2)C1 (stereo not drawn),i,-9%,?,13µM*,-2%[38.3 µM],-6%
COc1ccc(CNc2nc3c(c(=O)n(C)c(=O)n3C)n2Cc2ccccc2Cl)cc1,i,.,.,i,0%,.
Cc1cc(C)c(-c2csc(-c3cc4ccccc4oc3=O)n2)cc1C,i,.,.,i,2%,.
COc1cc(N=c2ssnc2Cl)c(OC)cc1Cl,i,?,21µM*!,i,2%,3%
CCOc1ccc(N2CC(C(=O)Nc3ccc4c(c3)OCO4)CC2=O)cc1 (stereo not drawn),i,-1%,11%,i,14%,0%
CCOc1ccccc1C(=O)Nc1ccsc1C(=O)OC,5.8µM*,5.8µM*,7.3µM*,7.3µM*,12%,-4%
CC(C)COc1ccc(C(=O)Nc2nnc(S(=O)(=O)N(C)Cc3ccco3)s2)cc1,.,.,.,.,-1%,.
O=c1c2ccccc2nc2n1C(CSCc1ccc(Cl)cc1Cl)CS2 (stereo not drawn),?,-2%,0%,5.8µM*,3%,3%
N#C/C(=C\c1c(Cl)cccc1Cl)c1nc2ccccc2[nH]1,i,?,?,i,?,1%
Cc1nc(C)c(C(=O)NCCC(c2ccccc2)c2ccccc2)o1,?,12%,-2%,8.2µM*,5%,0%
O=C(NCCc1ccccc1)c1ccc(CS(=O)(=O)Cc2ccccc2F)o1,i,-4%,3%,15µM*,2%,3%
COc1ccc(Nc2nc3cc(-c4sccc4C)sc3c(=O)n2C)cc1OC,5.8µM*,.,.,6.5µM*,6%,.
O=C(NC1CC1)C1=C[C@H](c2csc3ccccc23)C[C@H](OCCCCO)O1,i,25%,?,i,2%,-2%
CN1CCN(C(=O)C2=C[C@H](c3csc4ccccc34)C[C@H](OCc3ccc(CO)cc3)O2)CC1,i,-6%,3%,i,0%,-1%
CCc1nnc(N/N=C/c2ccc(O)c(OC)c2)n1N,i,?,?,i,0%,-4%
COc1ccccc1-c1ccc(C(=O)N(C)CC2COCCO2)c(N2CCN(c3ccccc3F)CC2)n1 (stereo not drawn),.,.,.,.,0%,.
Brc1ccc(-c2cnc3n2CCCC3)cc1,?,8%,?,i,-2%,-1%
Cc1ccc(S(=O)(=O)Nc2ccccc2CNc2cccc(C)n2)cc1,i,70%,5%,5.8µM*,6%,-4%

# From PubChem BioAssay
